Source: PubChem
Sfp inh: qHTS Assay for Inhibitors of Bacillus subtilis Sfp phosphopantetheinyl transferase (PPTase). Biochemical Sfp PPTase activity, qHTS. Potency, µM, without a hit: largest response in the series, negative = inhibition, actives largely listed as inhibitors. actives 3.5% (n = 310,000);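 also: the enzyme is Sfp with the accession as filed and its product quenches rhodamine fluorescence; 0% = enzyme reaction without inhibitor and -100% = no enzyme wells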
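After 15 min at room temperature with compound, 15 nM Sfp received 5 uM rhodamine-CoA plus 12.5 uM BHQ-2-ybbR (50 mM Hepes pH 7.6, 10 mM MgCl2). Rate came from the fluorescence difference over 30 min, ex 525/em 598 nm.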
L3MBTL1 inh: qHTS Assay for the Inhibitors of L3MBTL1; Lethal(3)malignant brain tumor-like protein 1 (Homo sapiens), Q9Y468; AlphaScreen L3MBTL1–H3K9me1 peptide binding; Potency, µM (highest dose often 57.1 µM), inactives show top-dose activity, negative = inhibition, hits mostly inhibitors; actives 0.66% (n = 230,000); AID 485360, 2010; also: % is scaled to controls: 0 for no effect and ±100 for the full control effect; nearly all actives have a fitted effect of over 60% in size
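AlphaScreen proximity signal between nickel-chelate acceptor and streptavidin donor beads (final 10 ug/mL) reports binding of 50 nM L3MBTL1 to 75 nM biotin-H3 K9me1 peptide; complex incubated with compounds 30 min at room temperature; cefsulodin titration as control.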
G9a inh-1: qHTS Assay for Inhibitors of Histone Lysine Methyltransferase G9a; Histone-lysine N-methyltransferase EHMT2 (Homo sapiens), Q96KQ7; actives 8.8% (n = 350,000); G9a H3K9 monomethylation, AlphaScreen, 2 h; Potency, µM (doses to about 102 µM), inactives show at the top dose activity, negative = inhibition, actives largely listed as inhibitors; also: % is scaled to controls: 0 for no effect and ±100 for the full control effect; nearly all actives have a fitted effect of over 75% in size
Target sequence (Q96KQ7 913-1193 limits assumed): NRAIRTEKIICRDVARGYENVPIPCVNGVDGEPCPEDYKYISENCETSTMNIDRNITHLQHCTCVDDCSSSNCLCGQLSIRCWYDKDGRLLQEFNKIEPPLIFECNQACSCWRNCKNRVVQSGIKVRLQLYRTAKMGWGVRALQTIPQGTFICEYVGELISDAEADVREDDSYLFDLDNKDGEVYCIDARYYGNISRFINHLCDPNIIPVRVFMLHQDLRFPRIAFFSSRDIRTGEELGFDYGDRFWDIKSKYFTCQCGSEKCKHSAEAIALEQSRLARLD
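Methyltransferase reactions run at room temperature for 2 h (20 nM enzyme, 500 nM biotin-H3K9 peptide, 20 uM SAM) after a 15 min compound preincubation; product detected by AlphaScreen beads and anti-H3K9me1 antibody.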
BAZ2B block: qHTS Assay for Inhibitors of BAZ2B; actives 4.4% (n = 360,000); AlphaScreen BAZ2B-H3K14Ac peptide displacement; Potency, µM (highest dose often 114 µM), inactives show at the highest dose activity change, negative = inhibition, hits mostly inhibitors; Bromodomain adjacent to zinc finger domain protein 2B (Homo sapiens), Q9UIF8; also: % is scaled to controls: 0 for no effect and ±100 for the full control effect; nearly all actives have a fitted effect of over 60% in size
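Protein-peptide AlphaScreen: BAZ2B 50 nM, b-H3K14Ac 50 nM, 1x PBS pH 7.4 + 0.01% Tween-20. Preincubation 30 min RT; cpd 30 min RT (top 110 uM); beads 20 min RT, light-protected.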
HP1b chromo inh: HTS for Inhibitors of HP1-beta Chromodomain Interactions with Methylated Histone Tails. actives 0.56% (n = 390,000). AlphaScreen HP1-beta / biotin-H3K9me3 peptide binding. Potency, µM (doses to about 114 µM), for the others: at the top dose activity change, negative = inhibition, usual class: inhibitors. Chromobox protein homolog 1 (Homo sapiens), P83916; also: nearly all actives have a fitted effect of over 70% in size
Target sequence (P83916 whole entry, looked up): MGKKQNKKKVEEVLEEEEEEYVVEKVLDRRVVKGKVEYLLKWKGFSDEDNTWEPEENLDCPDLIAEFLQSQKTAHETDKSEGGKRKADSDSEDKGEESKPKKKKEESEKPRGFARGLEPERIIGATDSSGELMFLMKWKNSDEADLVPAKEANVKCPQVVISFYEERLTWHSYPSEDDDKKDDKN
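Compound inhibition of the preformed complex between 50 nM HP1-beta and 50 nM biotinylated H3K9me3 peptide was read by AlphaScreen. Buffer was PBS pH 7.4 with 0.01% Tween-20. Incubations ran 30 min at room temperature, with 10 ug/mL donor/acceptor beads.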
JMJD2A Tudor inh: qHTS Assay for Inhibitors of JMJD2A-Tudor Domain | actives 4.4% (n = 390,000) | AlphaScreen JMJD2A-Tudor / H3K4me3 peptide binding | Potency, µM (highest dose often 114 µM), for inactives: top-dose activity change, negative = inhibition, actives largely listed as inhibitors | AID 504339, 2011; also: % is scaled to controls: 0 for no effect and ±100 for the full control effect; nearly all actives have a fitted effect of over 50% in size
G9a inh-2: qHTS Assay for Inhibitors of Histone Lysine Methyltransferase G9a: Hit Confirmation | shares compounds with JMJD2A Tudor inh | G9a H3K9 monomethylation, AlphaScreen, 2 h | Potency, µM, usual class: inhibitors | actives 89% (n = 370); also: nearly all actives have a fitted effect of over 65% in size
Starred values were filed as active, the others as inactive; ? = inconclusive; . = no result shown; ! = not active in a repeat; [ ] = another dose, or the depositor's remark. In the library only some 12% were active in any assay of this set; here they are far more common. Calls follow the shape of the dose curve; as a rule, active = well fitted curve in the direction sought with a large enough effect; inconclusive = small, poorly fitted or top-dose-only effect, or another doubt; inactive = no such curve, though single readings can be large; an effect the other way counts as inactive or inconclusive. Potency is read from the fitted curve at half-maximal effect.

SMILES	Sfp inh	L3MBTL1 inh	G9a inh-1	BAZ2B block	HP1b chromo inh	JMJD2A Tudor inh	G9a inh-2
O=C(COc1ccccc1)Nc1nnc(S(=O)(=O)Nc2ccccc2)s1	19.5%	2.5%	?	1.41µM*!	46.0%	?	?
Cc1ccc(OCC(=O)Nc2cccc(-c3nc4ccccc4s3)c2)cc1	.	.	2.51µM*	0.5%	-14.4%	-12.3%	11.2*
O=C(NC(=S)Nc1ccccc1O)c1cccnc1	-12.1%	-4.1%[2.29 µM]	17.6%[0.501 µM]	-35.8%	14.1%	-20.8%	.
COCCn1nnnc1C(c1ccc(O)c(OC)c1)N1CCc2ccccc2C1 (stereo not drawn)	14.1µM*	.	?	?	?	?	0.71*
CCOC(=O)c1cc(S(=O)(=O)N2CCN(c3ccccc3)CC2)[nH]n1	.	.	?	-31.6%	2.8%[57 µM]	-16.3%	.
CC(NC(=O)COC(=O)c1ccc([N+](=O)[O-])o1)c1ccccc1 (stereo not drawn)	.	-17.1%	.	.	22.3%	-19.3%	.
CCn1cnc2cc(NCc3nc4ccccc4n3C)ccc21	2.2%	.	2.51µM*	?	-3.8%	-34.8%	?
CC(NS(=O)(=O)c1ccc(Cl)cc1)C(=O)OCC(=O)Nc1ccc(N(C)C)cc1 (stereo not drawn)	.	-0.8%	2.51µM*	?	-33.9%	?	3.99*
Cc1ccc(NC(=O)CC2Nc3cccc4cccc(c34)NC2=O)cc1 (stereo not drawn)	.	.	?	-32.6%	-13.5%	?	.
O=C(c1cccc(N2C(=O)C3CC=CCC3C2=O)c1)N1CCCc2ccccc21 (stereo not drawn)	-4.4%	.	-47.8%	-27.7%	9.1%	-17.3%	.
O=S(=O)(c1cccc(Br)c1)N1CCN(CCc2ccccc2)CC1	7.4%	.	11.5%	4.1%	90.4%	11.9%	.
CCOc1ccc(NS(=O)(=O)c2cc3c(cc2C)N(C)CCO3)cc1	4.1%	-8.4%	0.5%	-31.7%	-13.2%	?	.
Cc1ccccc1OCc1ccc(-c2nc(C#N)c(N3CCN(c4ccccc4)CC3)o2)o1	.	.	?	?	8.1%	-31.1%	?
CCOC(=O)C1CCCN(CC(=O)NC2CC2)C1 (stereo not drawn)	-10.8%	1.8%	1.58µM*	31.6µM*	17.8µM*	5.01µM*	44.7*
Cc1ccc(-c2cc(C(=O)N(Cc3ccc(C(C)(C)C)cc3)Cc3ccco3)no2)cc1	.	.	37.1%[59 µM]	-25.9%	94.8%	-9.6%	.
CCn1cnc2cc(NCc3ccc(C)cc3)ccc21	-9.1%	.	1.58µM*	?	-10.4%	?	4.47*
CCOc1cc(C2C(C#N)=C(N)Oc3cc(N)ccc32)ccc1O (stereo not drawn)	-20.0%	23.1%	.	-6.0%	6.5%	-17.7%	.
c1ccc(Oc2cccc(OCCn3cncn3)c2)cc1	-5.8%	.	1.78µM*	39.8µM*	-54.7%	25.1µM*	28.3*
COc1cccc(C2c3[nH]c4ccccc4c3C[C@H]3C(=O)N(C4CCN(Cc5ccccc5)CC4)CC(=O)N23)c1 (stereo partly drawn)	8.9%	.	5.0%[12.7 µM]	?	3.7%	?	.
COc1ccc(-c2sc3ccc(N4CCOCC4)cc3c2C#Cc2ccsc2)cc1	.	22.4%	.	.	160.6%	18.6%	.
CCOc1ccc(CNc2ccc3c(c2)ncn3C)cc1	-17.4%	-25.5%	?	?	-17.8%	?	1.78*
